Test results from PubChem BioAssay AID651558 (National Center for Advancing Translational Sciences (NCATS), 2012).
The whole screen tested about 1,200 compounds, of which about 480 (40%) were called active. About 29% were inconclusive and are not listed. Calls come from the whole dose curve; as a rule, active = well fitted inhibition curve with a large enough effect; inconclusive = small, poorly fitted or top-dose-only effect; inactive = no such curve, though single readings can be large or run the other way. Some of the results follow.

experiment: qHTS Assay to Find Inhibitors of Chronic Active B-Cell Receptor Signaling: Hit Validation in Primary Screen; conditions: ABC-DLBCL IkB-luc/CBR ratio luminescence, 4 h; series mostly up to 46.1 µM; note: nearly all actives have a fitted effect of over 75% in size
Procedure, shortened: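 Concentration series (3 nM to 46 uM) tested on TMD8 cells induced with doxycycline for 4 h. Filter-corrected green (IkBa fusion) over red (unfused) luciferase signal; Data were normalised to 10 uM MG-132 and untreated cell wells.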
Potency is the fitted concentration of half-maximal effect.

Row | SMILES | Potency
1 | O=C(N/N=C/c1ccc(O)cc1)c1[nH]c2ccc(Br)cc2c1-c1ccccc1 | 1.3 µM (active)
2 | COC(=O)c1ccccc1NC(=O)Cn1c(-c2nonc2N)nc2ccccc21 | 0.731 µM (active)
3 | COc1ccc(/C=N/NC(=O)c2[nH]c3ccc(Br)cc3c2-c2ccccc2)cc1 | 0.231 µM (active)
4 | COc1ccccc1C1CC(=O)Nc2cc3c(cc21)OCCO3 (configuration not stated) | 16.4 µM (active)
5 | COc1ccccc1C(=O)Nc1ccccc1SC(=O)c1ccccc1OC | 7.31 µM (active)
6 | COc1ccc(OC)c(C2CC(=O)Nc3n[nH]c(-c4ccccc4)c32)c1 (configuration not stated) | inactive
7 | CCOC(=O)C(C)Oc1cccc2c(=O)n(CC(=O)NCc3ccccc3)ccc12 (configuration not stated) | 4.11 µM (active)
8 | COc1ccc(-c2noc(CSc3nc(N)c(-c4ccccc4)c(=O)[nH]3)n2)cc1OC | 7.31 µM (active)
9 | O=C(CCl)Nc1cc(S(=O)(=O)N2CCCCCC2)ccc1Cl | 20.6 µM (active)
10 | O=[N+]([O-])c1cc(/C=N/O)ccc1Sc1ccccc1 | inactive
11 | CC(=O)Nc1ccc(S(=O)(=O)NCC(=O)OC(C)c2ccccc2Cl)cc1 (configuration not stated) | inactive
12 | CCN(CC)S(=O)(=O)c1ccc(C(=O)NCCSc2c[nH]c3ccccc23)cc1 | inactive
13 | CCCCC(=O)O[C@]1(C(=O)CO)CC[C@H]2[C@@H]3CCC4=CC(=O)CC[C@]4(C)[C@H]3[C@@H](O)C[C@@]21C | inactive
14 | CCOc1ccccc1C(=O)N1CCN(c2cccc(Cl)c2)CC1 | 0.517 µM (active)
15 | CCC(=NCCc1c(C)[nH]c2ccc(C)cc12)C1=C(O)CC(c2ccccc2)CC1=O (configuration not stated) | 0.82 µM (active)
16 | COc1cc(C(=O)N/N=C(\C)c2ccc3c(c2)OCO3)cc(OC)c1OC | 18.4 µM (active)
17 | CCOc1cc(Br)c(C=O)cc1OCC | 6.51 µM (active)
18 | CCCOc1ccccc1C1CC(=O)Nc2cc3c(cc21)OCO3 (configuration not stated) | 6.51 µM (active)
19 | CN1c2ccccc2Sc2cc(N)ccc21 | inactive
20 | COc1ccc(NC(=O)C(=O)c2cn(CC(=O)N3CCCC3)c3ccccc23)cc1 | 9.2 µM (active)
21 | COc1cccc(C(=O)Nc2ccc3c(cc2=O)[C@@H](NC(C)=O)CCc2cc(OC)c(OC)c(OC)c2-3)c1 | 23.1 µM (active)
22 | CCN1C(=O)c2cccc3c(NC(=O)c4ccc(OC)c(OC)c4)ccc1c23 | 10.3 µM (active)
23 | COc1cccc(/C=N/Nc2nc(Nc3ccccc3)nc(-n3nc(C)cc3C)n2)c1O | 0.92 µM (active)
24 | COc1ccc(C2CC(c3ccc(OC)c(OC)c3)=NN2C(=O)c2ccccc2)cc1 (configuration not stated) | 6.51 µM (active)
25 | CCCSc1nc(C)c(C(C)=O)cc1C#N | 16.4 µM (active)
26 | O=C(/C=C/c1cccc(Cl)c1)c1nc2ccccc2[nH]1 | 20.6 µM (active)

Row | SMILES | Potency
27 | COc1ccc2c(c1)C(C)=CC(C)(C)N2S(=O)(=O)c1ccc(NC(C)=O)cc1 | 3.26 µM (active)
28 | C/C(CCC(C)C)=N\NC(=O)COc1ccccc1-c1ccccc1 | inactive
29 | Cc1ccc(/C=N/NC(=O)c2cc(-c3ccncc3)nc3ccccc23)o1 | 5.17 µM (active)
30 | C=CCNC(=S)N/N=C/c1ccc(C(C)(C)C)cc1 | inactive
31 | O=C(c1cc([N+](=O)[O-])ccc1N1CCOCC1)N1CCN(c2ccccc2)CC1 | 3.26 µM (active)
32 | Cc1nn(CCC(=O)NNC(=S)Nc2ccccc2)c(C)c1Br | inactive
33 | CCN1C(=O)C(O)(C2COC(C)(C)CC2=O)c2cc(Br)ccc21 (configuration not stated) | 18.4 µM (active)
34 | COc1cc(-c2noc(C)c2/C=C/c2ccc(N)cc2)cc(OC)c1OC | 1.3 µM (active)
35 | Cc1cnn(CCC(=O)NNC(=S)NCC(C)C)c1 | inactive
36 | COC(=O)c1ccc(CNC(=O)Cn2cnc3c(NCc4ccccc4)ncnc32)cc1 | inactive
37 | C=CCn1c(SCC(=O)Nc2cccc(S(N)(=O)=O)c2)nc2sc(C)c(C)c2c1=O | 5.17 µM (active)
38 | CCOC(=O)Cc1csc(NC(=S)NC(=O)c2ccccc2)n1 | inactive
39 | Cc1nc2c(C(F)(F)F)cccc2c2c1CCS2 | 16.4 µM (active)
40 | COc1ccc(OC)c(/C=C/c2ccc3cccc(O)c3n2)c1 | 20.6 µM (active)
41 | COc1ccc(-c2nn(C)c(=O)c3ccccc23)cc1CNS(C)(=O)=O | inactive
42 | COc1cc(C(=O)N/N=C/c2cc([N+](=O)[O-])cs2)cc(OC)c1OC | 20.6 µM (active)
43 | Cc1ccc(Nc2nc(-c3c(C)nc4ncccn34)cs2)cc1 | 4.11 µM (active)
44 | CCCC(=O)Nc1ccc(C(=O)N/N=C/c2cccnc2)cc1 | inactive
45 | CCCC(=O)OCCNc1cc(Sc2nccn2C)c2nonc2c1[N+](=O)[O-] | 3.66 µM (active)
46 | CCc1ccc(N2CC(C(=O)OCC(=O)Nc3ccccc3C)CC2=O)cc1 (configuration not stated) | inactive
47 | Cc1cc(C)c(S(=O)(=O)Nc2ccc3c4c(cccc24)CC3)c(C)c1 | 1.16 µM (active)
48 | CN(CC(=O)Nc1ccc2c(c1)OCCO2)Cc1nc2ccccc2c(=O)[nH]1 | inactive
49 | COc1cc2c(cc1OC)-c1cc(Nc3ccc(C)cc3)nc(=O)n1CC2 | 18.4 µM (active)
50 | C=CCNC(=S)N/N=C/c1ccc(C(F)(F)F)cc1 | inactive
51 | Cc1cc(C)cc(N2CC(O)=C(c3nc4ccccc4c(=O)[nH]3)C2=N)c1 | inactive
52 | CCOc1c(Cl)cc(CNCC(C)C)cc1OC | inactive

Row | SMILES | Potency
53 | CCCCOc1ccc2c(C)cc(=O)oc2c1OCCCC | inactive
54 | Fc1ccc(NC(=S)N/N=C/c2ccc(F)c(F)c2)cc1 | inactive
55 | CN(CC(=O)Nc1ccccc1C(F)(F)F)C(=O)c1ccccc1Sc1ccccc1C#N | inactive
56 | Cc1cccc(C(=O)Oc2ccc(/C=N/O)cc2)c1 | inactive
57 | Cc1nc2c(-c3ccccc3)c[nH]n2c(=O)c1Cc1ccccc1 | inactive
58 | COc1ccc(C2=NOC(C(=O)NCc3ccc(F)cc3)C2)cc1 (configuration not stated) | 18.4 µM (active)
59 | CC1=Nc2cc(C(=O)NCc3ccco3)ccc2Sc2ccc(C)cc21 | 1.84 µM (active)
60 | CCOc1ccc(NC(=O)c2cc(OC)nc3ccccc23)cc1 | 5.17 µM (active)
61 | Cc1ccc(/C=N/NC(=O)COc2ccccc2-c2ccccc2)cc1 | 0.291 µM (active)
62 | COc1cc(OC)c2c(c1)OC(=O)CC2c1cc(OC)c(OC)c(OC)c1 (configuration not stated) | inactive
63 | Cc1ccc(CCC(=O)Nc2ncc(Cc3cccc(Cl)c3Cl)s2)o1 | 0.231 µM (active)
64 | N#Cc1cccc2c1-c1ccccc1/C2=N/NC(N)=S | inactive
65 | COc1cccc2sc(Nc3nnc(-c4ccccc4Cl)o3)nc12 | 8.2 µM (active)
66 | CSc1nc(SCC(=O)NCc2ccco2)c2c3c(sc2n1)COC(C)(C)C3 | 20.6 µM (active)
67 | O=C(OCC(O)CO)c1ccccc1Nc1ccnc2cc(Cl)ccc12 (configuration not stated) | 20.6 µM (active)
68 | O=Cc1ccccc1OCCOc1ccccc1C=O | 20.6 µM (active)
69 | O=C(N/N=C/c1ccc([N+](=O)[O-])o1)c1cc(-c2ccc(-c3ccccc3)cc2)nc2ccccc12 | 4.61 µM (active)
70 | N#C/C(=C\c1ccc(Cl)cc1)c1nc2ccccc2o1 | inactive
71 | Cc1cc(Cl)ccc1OCCCC(=O)NO | 16.4 µM (active)
72 | CCOC(=O)C(C)N1C(=O)S/C(=C/c2cc(C)n(-c3ccccn3)c2C)C1=O (configuration not stated) | inactive
73 | CCOc1ccc(NCc2ccccc2OCc2cccc(F)c2)cc1 | inactive
74 | O=C(Cc1cccs1)N/N=C/C=C/c1ccco1 | inactive
75 | Cc1c(/C=N\NC(=O)C2COc3ccccc3O2)c2ccccc2n1C (configuration not stated) | 2.59 µM (active)
76 | CC1=C(C(=O)Nc2ccc(CC(=O)NCc3ccc(OC(C)C)cc3)cc2)SCCO1 | 1.3 µM (active)
77 | CCOC(=O)c1ccc(-c2c(-c3cc(OC)c(OC)c(OC)c3)noc2C)cc1F | 8.2 µM (active)
78 | O=C(c1ccc(Cl)cc1)c1cc([N+](=O)[O-])ccc1N1CCOCC1 | 5.8 µM (active)

Row | SMILES | Potency
79 | Fc1ccc(/C=N/NC(=S)Nc2cccnc2)cc1 | inactive
80 | COc1ccc(C2=Nn3c(nnc3C3CCCCC3)SC2)cc1OC | 2.31 µM (active)
81 | CCNC(=S)N/N=C(\C)c1ccc(Cl)s1 | inactive
82 | CC(=O)c1ccc(Oc2cc(C)nc(-n3nc(C)cc3C)n2)cc1 | 7.31 µM (active)
83 | Cc1ccc(/C(C#N)=C\c2ccc(N3CCOCC3)o2)cc1 | inactive
84 | COc1ccccc1NS(=O)(=O)c1cccc(C(=O)N/N=C/c2cn(-c3ccccc3)nc2-c2ccccc2)c1 | inactive
85 | COc1cc(-c2noc(C)c2-c2ccc(N(C)C)nc2)cc(OC)c1OC | 2.31 µM (active)
86 | CCCc1nc([N+](=O)[O-])c(S(=O)(=O)c2ccccc2)n1CC(C)C | 16.4 µM (active)
87 | Cc1ccc2[nH]c(C(=O)NN=C3CCCCC3)c(-c3ccccc3)c2c1 | inactive
88 | Cc1ccc(S(=O)(=O)n2cc(-c3ccccc3)c3ccccc32)cc1 | 3.26 µM (active)
89 | CCOC(=O)C(NC(=O)N(C)C)(Nc1sc(C)c(CC)c1C#N)C(F)(F)F (configuration not stated) | inactive
90 | Oc1cccc(Nc2nc(N3CCOCC3)nc(N3CCOCC3)n2)c1 | 8.2 µM (active)
91 | CC(C)(C)NNC(=S)Nc1cccc(F)c1 | inactive
92 | COc1ccc(/C(C)=N/Nc2ccc(C(=O)O)cc2)cc1OC | 0.0231 µM (active)
93 | Cc1cccc(C)c1NS(=O)(=O)c1ccc(-c2cnc(C3CC3)o2)cc1 | 0.291 µM (active)
94 | CCCCN(C(=O)CSc1nc2ccccc2n1CC)C1CCS(=O)(=O)C1 (configuration not stated) | inactive
95 | COC1=CC(=O)CC(C)C12Oc1c(Cl)c(OC)cc(OC)c1C2=O (configuration not stated) | inactive
96 | CN(C)c1ccc(C(=O)c2ccc(N(C)C)c3ccccc23)cc1 | 0.291 µM (active)
97 | CCc1ccc(/C=N/NC(=O)c2cc(-c3ccncc3)nc3ccccc23)s1 | 8.2 µM (active)
98 | CCOC(=O)/C=C/C(=O)OCC(=O)Nc1ccc(OC)c(Cl)c1 | inactive
99 | Cc1cc(C)c2nc3sc(C(=O)N4CCOCC4)c(N)c3cc2c1 | 1.46 µM (active)
100 | C/C(=N/NC(=O)COc1cc(C)ccc1C(C)C)C(=O)O | inactive
101 | COc1ccc(C(=O)N[C@H](C(=O)Nc2nc3ccccc3[nH]2)C(C)C)cc1 | 5.8 µM (active)
102 | O=C(CN1CCCc2ccccc21)N/N=C/c1ccccc1O | inactive
